Laboratory results published in ChEMBL document CHEMBL5606458, “ASAP - ZIKV NS2B-NS3 protease fluorescence single point” (2024).
The campaign covered roughly 2,700 compounds. About 160 (5.9%) showed an effect of 50% or more. This excerpt belongs to a sample that is enriched for strong results.

Molecular target: Nonstructural protein 3 (Zika virus) (UniProt A0A024AXB9)
Sequence (A0A024AXB9 as listed by the source): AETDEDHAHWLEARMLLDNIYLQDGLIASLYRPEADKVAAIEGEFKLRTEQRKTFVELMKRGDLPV

## Fc1ncccc1OCc1cc(Cl)nc(N2CCNCC2)n1
PRVABC59, Concentration 49.5 uM, Number of replicates 2.0, Standard deviation 1.0140201320428779 %
  inhibition: 15.1%
PRVABC59, Concentration 99.01 uM, Number of replicates 2.0, Standard deviation 1.7990689115932277 %
  inhibition: 28.4%
PRVABC59, Concentration 198.0 uM, Number of replicates 2.0, Standard deviation 0.8686404786633404 %
  inhibition: 49%

## COc1ccc(S(=O)(=O)n2nc(OC(=O)c3cccc(-c4ccccc4Cl)c3)cc2N)cc1
PRVABC59, Concentration 49.5 uM, Number of replicates 2.0, Standard deviation 0.015159378472398365 %
  inhibition: 94.1%
PRVABC59, Concentration 99.01 uM, Number of replicates 2.0, Standard deviation 0.0016885713387404585 %
  inhibition: 94.1%
PRVABC59, Concentration 198.0 uM, Number of replicates 2.0, Standard deviation 0.07411371581986076 %
  inhibition: 93.9%

## c1ccc2oc(C3CCN(Cc4c[nH]c5ccccc45)CC3)nc2c1
PRVABC59, Concentration 49.5 uM, Number of replicates 2.0, Standard deviation 0.07645236015003325 %
  inhibition: 37.2%
PRVABC59, Concentration 99.01 uM, Number of replicates 2.0, Standard deviation 0.17318915555138958 %
  inhibition: 54.7%
PRVABC59, Concentration 198.0 uM, Number of replicates 2.0, Standard deviation 0.13417938126885842 %
  inhibition: 70.9%

## c1ccc2sc(C3CCN(Cc4c[nH]c5ccccc45)CC3)nc2c1
PRVABC59, Concentration 49.5 uM, Number of replicates 2.0, Standard deviation 0.0213310257935456 %
  inhibition: 83.5%
PRVABC59, Concentration 99.01 uM, Number of replicates 2.0, Standard deviation 0.10666052376433739 %
  inhibition: 89.1%
PRVABC59, Concentration 198.0 uM, Number of replicates 2.0, Standard deviation 0.03774199707932348 %
  inhibition: 90.7%

## c1ccc(-c2csc(C3CCN(Cc4c[nH]c5ccccc45)CC3)n2)cc1
PRVABC59, Concentration 49.5 uM, Number of replicates 2.0, Standard deviation 0.9101885047505917 %
  inhibition: 64.4%
PRVABC59, Concentration 99.01 uM, Number of replicates 2.0, Standard deviation 0.676804208631579 %
  inhibition: 66.1%
PRVABC59, Concentration 198.0 uM, Number of replicates 2.0, Standard deviation 0.5886424424408551 %
  inhibition: 66.1%

## Cc1nc(C2CCN(Cc3c[nH]c4ccccc34)CC2)sc1C(=O)O
PRVABC59, Concentration 49.5 uM, Number of replicates 2.0, Standard deviation 1.7503606417061577 %
  inhibition: 29.1%
PRVABC59, Concentration 99.01 uM, Number of replicates 2.0, Standard deviation 0.7623791698480982 %
  inhibition: 49%
PRVABC59, Concentration 198.0 uM, Number of replicates 2.0, Standard deviation 0.018153490590612276 %
  inhibition: 66.9%

## COC(=O)c1csc2cc(C(=O)N3CCCc4cc(CCN)ccc43)[nH]c12
PRVABC59, Concentration 49.5 uM, Number of replicates 2.0, Standard deviation 0.9658024514724747 %
  inhibition: 6.59%
PRVABC59, Concentration 99.01 uM, Number of replicates 2.0, Standard deviation 0.02626726469114151 %
  inhibition: 17.1%
PRVABC59, Concentration 198.0 uM, Number of replicates 2.0, Standard deviation 0.028287616021359725 %
  inhibition: 35.6%

## c1ccc2c([C@H]3CCN(C[C@H]4CCOC4)C3)c[nH]c2c1
PRVABC59, Concentration 49.5 uM, Number of replicates 2.0, Standard deviation 3.5400839111105795 %
  inhibition: 4.89%
PRVABC59, Concentration 99.01 uM, Number of replicates 2.0, Standard deviation 2.681337995191051 %
  inhibition: 11.3%
PRVABC59, Concentration 198.0 uM, Number of replicates 2.0, Standard deviation 1.591884445207739 %
  inhibition: 20.9%

## CS(=O)(=O)c1ccc(N2CCNCC2)cc1NC(=O)c1cccc2ncccc12
PRVABC59, Concentration 49.5 uM, Number of replicates 2.0, Standard deviation 1.82855821855933 %
  inhibition: 11.9%
PRVABC59, Concentration 99.01 uM, Number of replicates 2.0, Standard deviation 4.882597086209548 %
  inhibition: 19.4%
PRVABC59, Concentration 198.0 uM, Number of replicates 2.0, Standard deviation 6.745947359627227 %
  inhibition: 12.5%

## CCn1ccnc(N2CC[C@@H](CC(N)=O)C2)c1=O
PRVABC59, Concentration 49.5 uM, Number of replicates 2.0, Standard deviation 2.578637589312797 %
  inhibition: 7.29%
PRVABC59, Concentration 99.01 uM, Number of replicates 2.0, Standard deviation 2.4095461189610305 %
  inhibition: 15.8%
PRVABC59, Concentration 198.0 uM, Number of replicates 2.0, Standard deviation 1.1815224976183896 %
  inhibition: 30.8%

## Cc1cnccc1NC(=O)c1cccn(C[C@@H]2CCNC2)c1=O
PRVABC59, Concentration 49.5 uM, Number of replicates 2.0, Standard deviation 1.3483593644559142 %
  inhibition: 2.86%
PRVABC59, Concentration 99.01 uM, Number of replicates 2.0, Standard deviation 1.4355155911348652 %
  inhibition: 4.88%
PRVABC59, Concentration 198.0 uM, Number of replicates 2.0, Standard deviation 0.7536456684870648 %
  inhibition: 8.2%

## CNC(=O)c1cc(Cl)ccc1NS(=O)(=O)c1cccc(Oc2ccccc2)c1
PRVABC59, Concentration 49.5 uM, Number of replicates 2.0, Standard deviation 3.0665234385287206 %
  inhibition: 9.77%
PRVABC59, Concentration 99.01 uM, Number of replicates 2.0, Standard deviation 2.7531252049731103 %
  inhibition: 15.8%
PRVABC59, Concentration 198.0 uM, Number of replicates 2.0, Standard deviation 3.162284112918565 %
  inhibition: 28.1%

## O=S(=O)(Nc1ccc(Cl)cc1)c1ccc(Oc2ccccc2Cl)cc1
PRVABC59, Concentration 49.5 uM, Number of replicates 2.0, Standard deviation 0.5562375850821631 %
  inhibition: 7.5%
PRVABC59, Concentration 99.01 uM, Number of replicates 2.0, Standard deviation 0.1909474772903637 %
  inhibition: 13.8%
PRVABC59, Concentration 198.0 uM, Number of replicates 2.0, Standard deviation 0.9464347944699606 %
  inhibition: 26.1%

## CNC(=O)c1cc(Cl)c(F)cc1NS(=O)(=O)c1ccc(Oc2ccccc2Cl)cc1
PRVABC59, Concentration 49.5 uM, Number of replicates 2.0, Standard deviation 0.22897404989083275 %
  inhibition: 53.5%
PRVABC59, Concentration 99.01 uM, Number of replicates 2.0, Standard deviation 0.1399302344544729 %
  inhibition: 88.1%
PRVABC59, Concentration 198.0 uM, Number of replicates 2.0, Standard deviation 0.21988651500230783 %
  inhibition: 90.5%

## CCc1ccc(NS(=O)(=O)c2ccc(Oc3ccccc3Cl)cc2)c(C(=O)NC)c1
PRVABC59, Concentration 49.5 uM, Number of replicates 2.0, Standard deviation 1.2139175769082269 %
  inhibition: 14.3%
PRVABC59, Concentration 99.01 uM, Number of replicates 2.0, Standard deviation 1.880844587297581 %
  inhibition: 19.5%
PRVABC59, Concentration 198.0 uM, Number of replicates 2.0, Standard deviation 1.9898788215700518 %
  inhibition: 28.9%

## CNC(=O)c1cc(Cl)c(OC)cc1NS(=O)(=O)c1ccc(Oc2ccccc2Cl)cc1
PRVABC59, Concentration 49.5 uM, Number of replicates 2.0, Standard deviation 2.6404535290867552 %
  inhibition: 34.2%
PRVABC59, Concentration 99.01 uM, Number of replicates 2.0, Standard deviation 0.459760751442422 %
  inhibition: 79.4%
PRVABC59, Concentration 198.0 uM, Number of replicates 2.0, Standard deviation 0.11085228072983687 %
  inhibition: 89.8%

## NC(=O)c1ccccc1NS(=O)(=O)c1ccc(Oc2ccccc2Cl)cc1
PRVABC59, Concentration 49.5 uM, Number of replicates 2.0, Standard deviation 0.8239548725855442 %
  inhibition: -1.32%
PRVABC59, Concentration 99.01 uM, Number of replicates 2.0, Standard deviation 0.884539787208196 %
  inhibition: 2%
PRVABC59, Concentration 198.0 uM, Number of replicates 2.0, Standard deviation 0.6321029239261367 %
  inhibition: 31.5%

## CNC(=O)c1cc(C#N)ccc1NS(=O)(=O)c1ccc(Oc2ccccc2Cl)cc1
PRVABC59, Concentration 49.5 uM, Number of replicates 2.0, Standard deviation 1.5671297466159566 %
  inhibition: 15.1%
PRVABC59, Concentration 99.01 uM, Number of replicates 2.0, Standard deviation 1.4439402403900108 %
  inhibition: 25.1%
PRVABC59, Concentration 198.0 uM, Number of replicates 2.0, Standard deviation 0.43015410765006534 %
  inhibition: 58.3%
